PubChem BioAssay (NCI)
The panel holds about 83,000 compounds, 20% with a hit somewhere; the sample as a whole holds those more often.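 Cell lines were cultured in 96-well plates, exposed to a single compound concentration, and assessed for percent growth 48 hours later.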 Values without a mark were called inactive. Active and inactive are the calls of the source. The calls were made as follows: active = growth percent below 10; inactive = the rest.

system: HL-60(TB) leukemia; experiment: NCI-60 one-dose screen, 48 h (100 = growth as untreated, 0 = no growth, -100 = all killed); details: 10 µM unless noted

Row | SMILES | growth
1 | COC1=C(C)C(=O)c2c(c(CCCl)c3n2CCC3OC(C)=O)C1=O (stereo not drawn) | 34.2%
2 | N#Cc1c(N)nc(NCCO)nc1-c1ccc(F)cc1 | 93.6%
3 | CCN(CC)CCC(=O)Nc1ccc(Cn2nnc3c2C(=O)c2nnn(Cc4ccc(NC(=O)CCN(CC)CC)cc4)c2C3=O)cc1 | -36.4% (active)
4 | COc1cc(-c2nc3ccccc3o2)cc(CN2CCN(c3ccccc3)CC2)c1O | 71.3%
5 | CCCNC(=O)Oc1ccc(/C(=C(\C)c2ccccc2)c2ccc(OCCCN(C)C)cc2)cc1 | 65.3%
6 | O=C1/C(=C/c2cccc(Br)c2)COc2ccc(O)c(O)c21 | -15.3% (active)
7 | CCCCN(CCCC)CC(CN(CC)CC)OC(=O)Nc1ccccc1 (stereo not drawn) | 84.1%
8 | CC(=O)OC[C@]12CC[C@H]3[C@@H](C[C@H]4O[C@]45CC=CC(=O)[C@]35C)[C@]1(O)CC[C@@]2(O)[C@@](C)(O)C1CC(C)=C(C)C(=O)O1 (stereo partly drawn) | -11.8% (active)
9 | O=C(CCCCCCN1CC(=O)N2[C@H](c3ccc(Br)cc3)c3[nH]c4ccccc4c3C[C@@H]2C1=O)NO | 5.8% (active)
10 | CN(CCc1ccccc1)C(=S)N(C(=O)c1ccc([N+](=O)[O-])cc1)c1ccc(Cl)cc1 | 45%
11 | COc1ccc(C(=O)/C=C/c2cn(Cc3ccc(Cl)cc3)c3ccccc23)cc1 | 47.2%
12 | O=C(O)C1[S][Sb]([CH](C(=O)O)[CH](C(=O)O)[Sb]2[S]C(C(=O)O)C(C(=O)O)[S]2)[S]C1C(=O)O (stereo not drawn) | 94.3%
13 | Cc1c(O)cc(-c2cnc(Nc3ccccc3)s2)c(O)c1C | 101%
